# From PubChem BioAssay (Tox21)
# Unmarked numbers belong to inactive results. Inconclusive results are not listed. Where a call stands in place of a potency, no number is given. Active and inactive are the calls of the source. Unless noted, the call rests on the fitted dose curve; in most records, active means well fitted curve in the direction sought with a large enough effect in the repeat runs; inconclusive means weak or mixed curves; inactive means no such curve, though single readings can be large; an effect the other way counts as inactive or inconclusive.
# Columns and labels:
# [1] = A CellTox Green Cytotoxicity Assay to monitor cytotoxicity in HEK293 cells - 32 hour (AID 1224881); further: nearly all actives have a fitted effect of over 40% in size
# How it was run: (§1)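 Seeding of HEK293 cells together with cytotoxicity dye preceded a 5 h incubation at 37 C/5% CO2. Test compounds in DMSO were then added and fluorescence monitored across 40 h.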
# [2] = A CellTox Green Cytotoxicity Assay to monitor cytotoxicity in HepG2 cells - 0 hour (AID 1224882); further: nearly all actives have a fitted effect of over 35% in size
# How it was run: (§2)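 Nonlytic assay: viable cells exclude the dye, so fluorescence scales with cell death. HepG2 at 600 cells/well, compounds added after 5 h, signal read across 40 h.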
# [3] = A CellTox Green Cytotoxicity Assay to monitor cytotoxicity in HepG2 cells - 32 hour (AID 1224883); further: nearly all actives have a fitted effect of over 50% in size
# How it was run: as §2
# [4] = A CellTox Green Cytotoxicity Assay to monitor cytotoxicity in HEK293 cells - 8 hour (AID 1224884); further: nearly all actives have a fitted effect of over 35% in size
# How it was run: as §1
# [5] = qHTS RealTime-Glo MT Cell Viability Assay in HepG2 cells - 16 hour (AID 1224885); further: nearly all actives have a fitted effect of over 50% in size
# How it was run: (§3)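 Compound treatment began 5 h after plating HepG2 cells (600/well) with NanoLuc luciferase and prosubstrate. Plates stayed at 37 C for 40 h; luminescence was captured at six time points, 0 h through 40 h.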
# [6] = qHTS RealTime-Glo MT Cell Viability Assay in HEK293 cells - 24 hour (AID 1224886); further: top concentration of the series differs between compounds; nearly all actives have a fitted effect of over 50% in size
# How it was run: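 Quantitative high-throughput screen of the Tox21 10K library in HEK293: cells and RealTime-Glo reagents plated together, compound added at 5 h, luminescence monitored through 40 h at 37 C.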
# [7] = qHTS RealTime-Glo MT Cell Viability Assay in HEK293 cells - 8 hour (AID 1224887); further: top concentration of the series differs between compounds; nearly all actives have a fitted effect of over 50% in size
# How it was run: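 Tox21 screen in HEK293 using RealTime-Glo MT chemistry, with cells and reagent co-dispensed. Luminescence proportional to viable cell number was captured at intervals during 40 h compound exposure at 37 C.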
# [8] = A CellTox Green Cytotoxicity Assay to monitor cytotoxicity in HEK293 cells - 16 hour (AID 1224888); further: nearly all actives have a fitted effect of over 35% in size
# How it was run: as §1
# [9] = qHTS RealTime-Glo MT Cell Viability Assay in HepG2 cells - 0 hour (AID 1224889); further: nearly all actives have a fitted effect of over 50% in size; further: potency means the concentration at half of the fitted maximal effect
# How it was run: as §3
# [10] = A CellTox Green Cytotoxicity Assay to monitor cytotoxicity in HepG2 cells - 8 hour (AID 1224890); further: nearly all actives have a fitted effect of over 45% in size
# How it was run: as §2
# [11] = qHTS assay to identify small molecule antagonists of the estrogen receptor alpha (ER-alpha) signaling pathway using the BG1 cell line in the presence of 0.1 nM 17-beta-estradiol - cell viability counter screen (AID 1259241); further: nearly all actives have a fitted effect of over 40% in size
# How it was run: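 Cytotoxicity counter-screen: live-cell protease activity measured by fluorescence (30 min reagent step) in the same wells. Cells were VM7Luc4E2 with endogenous ER-alpha and ERE-driven luciferase, treated 22 hr at 37C alongside 0.1 nM 17beta-estradiol final.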
# [12] = qHTS assay to identify small molecule antagonists of the androgen receptor (AR) signaling pathway using the MDA cell line in the presence of 0.5 nM R1881 - cell viability counter screen (AID 1259242); further: nearly all actives have a fitted effect of over 45% in size
# How it was run: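 R1881 at 0.5 nM final stimulated MDA-kb2 cells during 16 hr compound treatment at 37C. Cytotoxicity read: CellTiter-Fluor fluorescence after 30 min.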
# [13] = qHTS assay to identify small molecule phospholipidosis (PLD) inducers (AID 1259344; active means well fitted curve in the direction sought with a large enough effect; an effect the other way counts as inactive or inconclusive)
# How it was run: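 HepG2 cells on collagen I, attached 4 h at 37 C, were co-treated with compound and LipidTOX Red dye for 24 h at 37 C, then fixed with paraformaldehyde plus Hoechst 33342 and imaged by high-content microscopy for phospholipid accumulation.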
# [14] = qHTS assay to identify small molecule HDAC inhibitors (AID 1259364);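 further: wild-type HCT-116 cells with endogenous class I/II HDAC activity; top concentration of the series differs between compounds; nearly all actives have a fitted effect of over 45% in size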
# How it was run: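 Relative class I and II HDAC activity is taken from the luminogenic signal in HCT-116 cells, with compound exposure 2 hr and reagent development 30 min at room temperature.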
# [15] = qHTS assay to identify small molecule HDAC inhibitors - cell viability counter screen (AID 1259365)
# How it was run: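 CellTiter-Glo luminescence (30 min, room temperature) reported viability after a 2 h compound exposure at 37 C. Cells: wild-type HCT-116, 1,500 per well, seeded the night before.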
# [16] = qHTS assay to identify small molecule agonists of the sonic hedgehog signaling (Shh) pathway - cell viability counter screen (AID 1259366); further: nearly all actives have a fitted effect of over 50% in size
# How it was run: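 Cytotoxicity counter screen: CellTiter-Fluor reagent added after 23 h compound exposure, then 1 h at 37C and fluorescence read. Cells were 3T3 Gli1-Luc, seeded 2,000 per well and dosed 4 h post-plating.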
# [17] = qHTS assay to identify small molecule antagonists of the sonic hedgehog signaling (Shh) pathway - cell viability counter screen (AID 1259367); further: nearly all actives have a fitted effect of over 55% in size
# How it was run: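 NIH/3T3-derived Gli1-Luc reporter cells (2,000 per well) rested 4 hr at 37 C, then received DMSO compounds plus conditioned medium. After 23 hr of treatment, CellTiter-Fluor was added for 1 hr at 37C and fluorescence read.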
# [18] = qHTS assay to identify small molecule agonists of the sonic hedgehog signaling (Shh) pathway (AID 1259368; calls by dose curve;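 further: NIH/3T3-derived 3T3Gli1-Luc cells carrying a stable Gli1-driven firefly luciferase reporter; series mostly up to about 92 µM; nearly all actives have a fitted effect of over 15% in size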)
# How it was run: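 Mouse fibroblast (NIH/3T3) reporter cells with stably integrated Gli1-Luc were treated 24 hr with compound; firefly luciferase luminescence served as the read-out.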
# [19] = biological target: Estrogen receptor (Homo sapiens) (UniProt P03372); assay: qHTS assay to identify small molecule antagonists of the estrogen receptor alpha (ER-alpha) signaling pathway using the BG1 cell line in the presence of 0.1 nM 17-beta-estradiol (AID 1259244); further: nearly all actives have a fitted effect of over 50% in size
# How it was run: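 VM7Luc4E2; 4xERE-luciferase; 0.1 nM E2 final; 22 h co-incubation, 37C; ONE-Glo luminescence after 30 min at room temperature.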
# [20] = biological target: Androgen receptor (Homo sapiens) (UniProt P10275); assay: qHTS assay to identify small molecule antagonists of the androgen receptor (AR) signaling pathway using the MDA cell line in the presence of 0.5 nM R1881 (AID 1259243); further: nearly all actives have a fitted effect of over 50% in size
# How it was run: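 We exposed MDA-kb2 cells to compounds under 0.5 nM R1881 stimulation for 16 hr at 37C and quantified MMTV-driven luciferase by luminescence.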
# Estrogen receptor (Homo sapiens), sequence (P03372 whole entry, looked up): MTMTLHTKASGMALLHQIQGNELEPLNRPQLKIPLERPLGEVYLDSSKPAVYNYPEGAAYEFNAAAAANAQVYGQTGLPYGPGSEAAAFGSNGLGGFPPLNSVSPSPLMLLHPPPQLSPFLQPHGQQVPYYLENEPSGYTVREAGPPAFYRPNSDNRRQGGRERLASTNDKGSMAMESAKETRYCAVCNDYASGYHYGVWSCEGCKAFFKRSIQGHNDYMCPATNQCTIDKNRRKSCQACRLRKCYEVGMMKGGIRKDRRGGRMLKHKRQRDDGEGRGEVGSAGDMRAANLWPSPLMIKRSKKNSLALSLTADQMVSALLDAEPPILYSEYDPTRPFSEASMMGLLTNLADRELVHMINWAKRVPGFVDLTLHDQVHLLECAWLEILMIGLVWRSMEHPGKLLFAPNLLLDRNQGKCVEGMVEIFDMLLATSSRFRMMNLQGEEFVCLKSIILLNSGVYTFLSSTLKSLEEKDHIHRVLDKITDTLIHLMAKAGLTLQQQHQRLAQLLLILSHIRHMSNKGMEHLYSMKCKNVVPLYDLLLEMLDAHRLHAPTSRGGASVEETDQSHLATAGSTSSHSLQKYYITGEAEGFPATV
# Androgen receptor (Homo sapiens), sequence (P10275 whole entry, looked up): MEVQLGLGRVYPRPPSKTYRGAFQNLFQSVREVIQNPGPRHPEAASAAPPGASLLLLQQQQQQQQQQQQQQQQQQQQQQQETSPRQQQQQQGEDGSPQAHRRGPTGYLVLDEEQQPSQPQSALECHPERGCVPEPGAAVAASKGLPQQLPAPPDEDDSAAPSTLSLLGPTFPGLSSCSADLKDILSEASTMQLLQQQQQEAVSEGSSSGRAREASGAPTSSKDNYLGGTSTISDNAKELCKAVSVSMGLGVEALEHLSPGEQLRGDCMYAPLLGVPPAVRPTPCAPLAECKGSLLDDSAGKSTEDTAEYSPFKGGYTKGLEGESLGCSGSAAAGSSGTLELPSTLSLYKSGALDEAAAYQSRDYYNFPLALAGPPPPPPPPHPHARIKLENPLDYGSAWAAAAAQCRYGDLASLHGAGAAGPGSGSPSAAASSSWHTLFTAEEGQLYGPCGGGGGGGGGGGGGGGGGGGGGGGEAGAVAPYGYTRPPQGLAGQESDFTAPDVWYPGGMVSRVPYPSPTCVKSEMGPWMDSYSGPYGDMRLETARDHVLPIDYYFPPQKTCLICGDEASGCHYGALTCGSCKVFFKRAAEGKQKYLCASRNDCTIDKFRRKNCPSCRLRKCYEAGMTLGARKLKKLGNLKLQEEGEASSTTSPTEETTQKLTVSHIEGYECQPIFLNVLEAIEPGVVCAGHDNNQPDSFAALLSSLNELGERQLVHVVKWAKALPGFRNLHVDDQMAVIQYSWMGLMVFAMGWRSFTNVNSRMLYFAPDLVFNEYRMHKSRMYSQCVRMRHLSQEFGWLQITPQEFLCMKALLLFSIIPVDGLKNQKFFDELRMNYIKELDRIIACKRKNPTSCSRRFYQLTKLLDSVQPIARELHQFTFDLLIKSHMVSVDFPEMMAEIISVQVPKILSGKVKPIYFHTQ
compound,measurement,setting,value
CC1CCc2cc(F)cc3c(=O)c(C(=O)O)cn1c23 (configuration not stated),Potency,[1],inactive
same,Potency,[2],inactive
same,Potency,[3],inactive
same,Potency,[4],inactive
same,Potency,[5],inactive
same,Potency,[6],inactive
same,Potency,[7],inactive
same,Potency,[8],inactive
same,Potency,[9],inactive
same,Potency,[10],inactive
same,Potency,[11],inactive
same,Potency,[12],inactive
same,Potency,[13],inactive
same,Potency,[14],inactive
same,outcome,[15],inactive
same,Potency,[16],inactive
same,Potency,[17],inactive
same,outcome,[18],inactive
Cc1c(Cn2ccnc2)c2ccccc2n1CCC(=O)O,Potency,[1],inactive
same,Potency,[2],inactive
same,Potency,[3],inactive
same,Potency,[4],inactive
same,Potency,[5],inactive
same,Potency,[6],inactive
same,Potency,[7],inactive
same,Potency,[8],inactive
same,Potency,[9],inactive
same,Potency,[10],inactive
same,Potency,[11],inactive
same,Potency,[12],inactive
same,Potency,[13],inactive
same,Potency,[14],inactive
same,outcome,[15],inactive
same,Potency,[16],inactive
same,Potency,[17],inactive
same,outcome,[18],inactive
CCCC(=O)OCC,Potency,[1],inactive
same,Potency,[2],inactive
same,Potency,[3],inactive
same,Potency,[4],inactive
same,Potency,[5],inactive
same,Potency,[6],inactive
same,Potency,[7],inactive
same,Potency,[8],inactive
same,Potency,[9],inactive
same,Potency,[10],inactive
same,Potency,[11],inactive
same,Potency,[12],inactive
same,Potency,[19],inactive
same,Potency,[14],inactive
same,outcome,[15],inactive
same,Potency,[16],inactive
same,Potency,[17],inactive
same,outcome,[18],inactive
NC1CCN(c2nc3c(cc2F)c(=O)c(C(=O)O)cn3-c2ccc(F)cc2F)C1 (configuration not stated),Potency,[1],inactive
same,Potency,[2],inactive
same,Potency,[3],inactive
same,Potency,[4],inactive
same,Potency,[5],inactive
same,Potency,[6],inactive
same,Potency,[7],inactive
same,Potency,[8],inactive
same,Potency,[9],inactive
same,Potency,[10],inactive
same,Potency,[11],inactive
same,Potency,[12],inactive
same,Potency,[19],inactive
same,Potency,[13],inactive
same,Potency,[14],inactive
same,outcome,[15],inactive
same,Potency,[16],inactive
same,Potency,[17],inactive
same,outcome,[18],inactive
O=C(CCN1CCN2CCCC2C1)N1c2ccccc2Sc2ccc(Cl)cc21 (configuration not stated),cytotoxicity increase,[1],1.45% [at 15.8 µM]
same,cytotoxicity,[2],0.972% [at 15.8 µM]
same,cytotoxicity increase,[3],16.3% [at 15.8 µM]
same,cytotoxicity increase,[4],-4.39% [at 15.8 µM]
same,"activity change, negative = cytotoxic",[5],-5.42% [at 15.8 µM]
same,"activity change, negative = cytotoxicity",[6],-17.5% [at 15.8 µM]
same,"activity change, negative = cytotoxicity",[7],-6.11% [at 15.8 µM]
same,activity change,[8],"1.83% [at 15.8 µM, stronger effect = higher value]"
same,"activity change, negative = cytotoxicity",[9],-0.655% [at 15.8 µM]
same,cytotoxicity increase,[10],7.39% [at 15.8 µM]
same,"activity change, negative = cytotoxicity",[11],-14.8% [at 19 µM]
same,"viability change, negative = cytotoxic",[12],-3.61% [at 19 µM]
same,"activity, negative = inhibition",[20],-18% [at 19 µM]
same,"activity change, negative = inhibition",[19],3.86% [at 19 µM]
same,"activity change, negative = inhibition",[14],3.91% [at 19 µM]
same,"activity change, negative = cytotoxicity",[15],-2.44% [at 19 µM]
same,activity change,[18],-0.0401% [at 18.9 µM]
O=C(O)C1CCC(C(=O)O)CC1 (configuration not stated),Potency,[1],inactive
same,Potency,[2],inactive
same,Potency,[3],inactive
same,Potency,[4],inactive
same,Potency,[5],inactive
same,Potency,[6],inactive
same,Potency,[7],inactive
same,Potency,[8],inactive
same,Potency,[9],inactive
same,Potency,[10],inactive
same,Potency,[11],inactive
same,Potency,[12],inactive
same,Potency,[19],inactive
same,Potency,[14],inactive
same,outcome,[15],inactive
same,Potency,[16],inactive
same,Potency,[17],inactive
same,outcome,[18],inactive
O=C(NS(=O)(=O)/C=C/c1cccs1)c1ccc(F)cc1Br,Potency,[1],inactive
same,Potency,[2],inactive
same,Potency,[3],inactive
same,Potency,[4],inactive
same,Potency,[5],inactive
same,Potency,[6],inactive
same,Potency,[7],inactive
same,Potency,[8],inactive
same,Potency,[9],15.5 µM (active)
same,Potency,[10],inactive
same,Potency,[11],inactive
same,Potency,[12],inactive
same,Potency,[20],inactive
same,Potency,[19],inactive
same,Potency,[14],inactive
same,outcome,[15],inactive
same,Potency,[16],inactive
same,Potency,[17],inactive
same,outcome,[18],inactive
